97 compounds from PubChem BioAssay AID1486 (The Scripps Research Institute Molecular Screening Center, 2009) can be followed below.

Screen size: about 220,000 compounds; about 2,400 (1.1%) were called active. Shown is part of a subset that was picked to be rich in actives. Unmarked numbers belong to inactive results.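 The calls were made as follows: active = inhibition above a per-campaign cutoff, the mean inhibition of all tested compounds plus 3 SD (cut at about 27% in these data); inactive = the rest.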

The assay can be described thus: parental Ba/F3 cell viability inhibition, counter-screen for JAK2V617F inhibitor project, murine pro-B, CellTiter-Glo luminescence (AID 1486).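 Also: 0% = DMSO wells and 100% = JAK Inhibitor I control wells.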 Particulars: CellTiter-Glo ATP luminescence, at 5.6 µM, stronger effect = higher value.
Take `Cc1nc(/N=C(\N)NC(=O)NC2CCCCC2)nc2ccccc12`: the inhibition was 4.49%.

For the compound `COc1ccc(C(=O)C[n+]2ccc(N)c(C)c2C)cc1`, the inhibition was 74.6% (active).

With `CS(=O)(=O)N1CCN(C(=O)Cc2ccccc2)CC1`, the inhibition was -0.7%.

As for `Cc1nnc(N/N=C/c2ccccn2)[nH]c1=O`, the inhibition was 1.19%.

As for `O=C(O)CCC(=O)Nc1nc2ccc([N+](=O)[O-])cc2s1`, the inhibition is 3.87%.

Consider `Cc1cc(OCCN2CCCC2)cc(C(C)C)c1`, for which the inhibition was 93.8% (active).

`CC1CCN(c2c(NCc3ccc(C(=O)NCc4ccccc4)cc3)c(=O)c2=O)CC1`: the inhibition was -0.24%.

With `CCCOn1c(-n2nc(C)cc2C)nc2ccccc2c1=O`, the inhibition is 34% (active).

Consider `CN(C)c1ccc(/C=N/N(Cc2ccccc2)c2ccccc2)cc1`, for which the inhibition was 8.22%.

In the case of `CCCn1c(SCC(=O)Nc2ccc(C)c(S(=O)(=O)N3CCOCC3)c2)n[nH]c1=O`, the inhibition was 4.59%.

As for `O=C(O)c1cccnc1Sc1ncnc2sc3c(c12)CCC3`, the inhibition is -7.35%.

Consider `COc1ccccc1NC1=NC(c2ccc(Cl)cc2)N=C(N)N1` (configuration not stated), for which the inhibition was 81.1% (active).

As to `CCCCCc1ccc(-c2ccc(C(=O)O)cc2)nc1`, the inhibition is 6.06%.

Take `COc1cc(NS(=O)(=O)c2ccc(NC(C)=O)cc2)cc(OC)c1`: the inhibition is 6.53%.

In the case of `O=C(O)CCCC(=O)Nc1ccc(Oc2cccc(C(F)(F)F)c2)nc1`, the inhibition is -1.72%.

In the case of `COc1ccc(-c2csc(Cc3nc(O)cs3)n2)cc1`, the inhibition is 2.47%.

As to `CC[C@H]1CN2CCc3cc(OC)c(OC)cc3[C@@H]2C[C@@H]1C[C@H]1NCCc2cc(OC)c(OC)cc21`, the inhibition is 100% (active).

As to `Cc1ccc2c(c1)C(O)(CC(=O)c1cccc(-n3cccc3)c1)C(=O)N2` (configuration not stated), the inhibition is 9.56%.

Regarding `O=C(NCC1CCCCC1)c1cc(S(=O)(=O)N2CCCCC2)ccc1N1CCOCC1`, the inhibition is 8.85%.

Take `COC(=O)[C@H](Cc1ccccc1)NC(=O)[C@@H]1C[C@H]1[C@@H](NC(=O)OCc1ccccc1)c1ccccc1`: the inhibition was 1.6%.

As for `COC(=O)CNC(=O)c1ccccc1F`, the inhibition was 3.61%.

With `Cc1cc(=O)[nH]c(SCC(=O)Nc2ccc(Br)cc2)n1`, the inhibition was -7.26%.

For the compound `Cc1ccccc1-c1nc(C#N)c(NCc2ccco2)o1`, the inhibition is 11.3%.

As to `C=CCNC(=S)NNC(=O)c1cc(Cl)ccc1OC`, the inhibition is 2.83%.

As for `Cc1cc(NCc2cccnc2)no1`, the inhibition is 1.06%.

Turning to `Cc1cccc(NC(=O)COc2ccc(Br)cc2C)n1`, the inhibition was 6.66%.

For the compound `Cc1cc(C)cc(OCC(=O)NNC(=O)CCN2C(=O)c3ccccc3C2=O)c1`, the inhibition was 5.47%.

Take `CCOC(=O)N1CCN(C(=O)C2CCN(Cc3ccc(OC)cc3OC)CC2)CC1`: the inhibition is 3.57%.

Turning to `CC(=O)c1ccc(Oc2cc(C)nc(-n3nc(C)cc3C)n2)cc1`, the inhibition was 73.9% (active).

As for `CCCNC(=O)OC[C@H]1O[C@H](CCO/N=C/[C@@H](NS(=O)(=O)c2ccc(C)cc2)[C@H](C)/C=C/CC(=O)OC)C=C[C@@H]1Oc1ccc(OC)cc1`, the inhibition was 1.98%.

In the case of `Cc1nn(-c2ccccc2)c(-n2cccc2)c1C(=O)O`, the inhibition is 7.83%.

Take `Cc1ccc(/C=N/NC(=S)Nc2cccc(S(=O)(=O)N(C)C)c2)o1`: the inhibition is 2.16%.

Take `Cc1cccc(NC(=O)COc2ccccc2C)n1`: the inhibition was 83.3% (active).

Turning to `CC(C)c1cc(CN2CCOCC2)cc(C(C)C)c1O`, the inhibition is -1.01%.

On to `CCOC(=O)C1(S(=O)(=O)c2ccccc2)CCN(Cc2ccccc2)CC1`, for which the inhibition was 8.01%.

In the case of `COC(=O)c1cc(NC(=O)c2ccco2)ccc1N1CCOCC1`, the inhibition was 1.48%.

On to `O=C(NNC(=O)c1cnccc1C(F)(F)F)c1ccc(Cl)cc1`, for which the inhibition was -1.83%.

For `CCOc1ccccc1C(=O)NCc1ccco1`, the inhibition was 4.63%.

`N#Cc1ccccc1NC(=O)c1cccc(COc2ccc(Cl)cc2Cl)c1`: the inhibition was 1.93%.

Regarding `CCOc1ccc(S(=O)(=O)Nc2ccc(S(=O)(=O)Nc3cc(OC)ccc3OC)cc2)cc1`, the inhibition is 5.24%.

Take `Cc1nc(-c2ccccc2)cn2c1nc1ccccc12`: the inhibition was 6.83%.

Take `C=CC[n+]1c(-c2ccc(C)cc2)csc1NNC(=O)Nc1ccccc1`: the inhibition is 57.4% (active).

Consider `Cc1cc(OCCN2CCCC2)ccc1C(C)C`, for which the inhibition is 1.72%.

In the case of `CCCC(=O)Nc1nc2ccc(NC(=O)c3cccnc3)cc2s1`, the inhibition is 6.39%.

As to `O=S(=O)(c1ccc(Br)cc1)n1ccc2ccccc21`, the inhibition was 36.7% (active).

As for `CCOC(=O)C1=C(c2ccc(OC)cc2)C(=O)c2ccccc2C1=O`, the inhibition was 29.1% (active).

`Cc1ccc(-c2cc(=O)c3ccc(F)cc3[nH]2)cc1`: the inhibition was 0.37%.

Regarding `Cc1ccc(-c2cc(=O)c3ccc(Cl)cc3[nH]2)cc1`, the inhibition is -0.93%.

For the compound `Oc1ccc(N=Nc2nccs2)c(O)c1`, the inhibition is 0.92%.

As for `CN1/C(=C\C(=O)c2oc3ccccc3c2N)C(C)(C)c2ccccc21`, the inhibition was 10.9%.

Take `Cc1ccc(C2CC(=O)NC(SCC(=O)OCc3ccccc3)=C2C#N)o1` (configuration not stated): the inhibition is 2.62%.

As to `N#Cc1ncc(C(F)(F)F)cc1Oc1cccnc1`, the inhibition was 3.06%.

Regarding `CC(C)(C)c1nnc(NC(=O)C2c3ccccc3Oc3ccccc32)s1`, the inhibition is 0.88%.

As to `CCN(CC)CCn1c(N)c(S(=O)(=O)c2ccccc2)c2nc3ccccc3nc21`, the inhibition is 5.27%.

`CCN(CC)c1ccc(/C=N/NC(=O)c2cnccn2)c(O)c1`: the inhibition was 34.4% (active).

Consider `CCOC(=O)N1CCN(C(c2cccnc2)c2ccc3cccnc3c2O)CC1` (configuration not stated), for which the inhibition is 35.8% (active).

With `CCOc1ccc(N2C(=O)CN(c3cccc4ccccc34)C2=S)cc1`, the inhibition was 80.4% (active).

For `CC1(C)CC(CNCCC(c2ccc(F)cc2)c2ccco2)CCO1` (configuration not stated), the inhibition was 4.73%.

For `CC(C)NC(=S)N1CCN(C(c2ccccc2)c2ccccc2)CC1`, the inhibition is 5.27%.

Take `COc1ccc(C(=O)C2CCCN(C(=O)c3cnsn3)C2)c(C)c1` (configuration not stated): the inhibition is -0.94%.

Take `CC(=O)c1ccc2c(c1)OCCOCCOc1ccc(C(C)=O)cc1OCCOCCO2`: the inhibition is 6.46%.

`CCOc1ccc(N2C(=O)CC(N(O)c3ccccc3)C2=O)cc1` (configuration not stated): the inhibition was -1.11%.

Regarding `COC(=O)c1sccc1NC(=O)CC1C(=O)NCCN1C(=O)Nc1ccc(F)cc1F` (configuration not stated), the inhibition is -2.58%.

Take `COC(=O)c1ccc(/C=N/N2C(C)CCCC2C)cc1` (configuration not stated): the inhibition is -0.91%.

Turning to `Nc1ccc(Oc2ccc(Cl)cc2)cc1`, the inhibition was 9.91%.

`COC(=O)C1=C(N)Oc2c(oc(CO)cc2=O)C1c1c(F)cccc1Cl` (configuration not stated): the inhibition is 1.36%.

For `Cc1ccc(-n2c(C)cc(/C=N/Nc3ccc([N+](=O)[O-])cn3)c2C)c(C)c1`, the inhibition is 50.2% (active).

As to `Brc1ccc(-c2nn[nH]n2)cc1`, the inhibition is 0.72%.

On to `Cc1cc(O)ccc1NC1=CC(=O)CC(C)(C)C1`, for which the inhibition is 6.24%.

Take `COc1ccc(CS(=O)/C(Cl)=C(/Cl)C(=O)Nc2ccc(OC)nc2)cc1` (configuration not stated): the inhibition is 104% (active).

`Cc1cc(C(=O)CSc2nc(N)cc(=O)[nH]2)c(C)n1-c1cccc(F)c1`: the inhibition is 4.66%.

As for `CCOc1cccc(-n2nnnc2-c2ccc(OC)cc2)c1`, the inhibition is 56.8% (active).

Turning to `S=c1ccc2ccccc2[nH]1`, the inhibition is 2.2%.

Turning to `C=CCOC(=O)C1=C(C)NC(SCC(=O)OCC)=C(C#N)C1c1ccc(C)cc1` (configuration not stated), the inhibition was 1.41%.

For the compound `O=C(Nc1ccc(Cl)cc1)N1CCc2[nH]c3ccccc3c2C1`, the inhibition is 4.99%.

`CCCCN(C)c1ccc([N+](=O)[O-])cc1`: the inhibition was 8.6%.

As to `Nc1scc[n+]1Cc1cccc2cccnc12`, the inhibition was -7.17%.

On to `Cc1ccc2nc(C)cc(N/N=C/c3ccc(F)cc3)c2c1`, for which the inhibition is 8.42%.

As to `CCCCC(NC(=O)c1cccc(Br)c1)C(=O)O` (configuration not stated), the inhibition was 0.6%.

With `Cc1ccccc1OCC(=O)Nc1nc(C)c(C(=O)N(C)C)s1`, the inhibition was 7.55%.

Regarding `CSc1nc(N(C)NC(=O)c2cccc(C)c2)c2ccccc2n1`, the inhibition was 90.9% (active).

Turning to `CN(C)S(=O)(=O)c1ccc(C(=O)NCC(C)(C)N2CCOCC2)cc1`, the inhibition is 0.19%.

Turning to `CCn1c2ccccc2c2cc(NC(=O)Nc3ccc([N+](=O)[O-])cc3C)ccc21`, the inhibition is -1.24%.

On to `CCN(CC)S(=O)(=O)c1ccc(OC(C)C)c(N)c1`, for which the inhibition is 5.49%.

Turning to `O=C1N/C(=C/c2cccn2-c2ccccc2)C(=O)N1c1cccc(Cl)c1`, the inhibition is 52.5% (active).

In the case of `CCc1cc(CNC(=O)CC2C(=O)NCCN2Cc2ccccc2C(F)(F)F)on1` (configuration not stated), the inhibition is 2.77%.

For `O=C(NNc1ccccn1)c1ccc(Cl)nc1`, the inhibition was 3.58%.

In the case of `CC(=O)Nc1ccc(Nc2c3ccccc3nc3ccccc23)cc1`, the inhibition is 97.3% (active).

As for `O=C(Nc1cccc(F)c1)c1ccc(S(=O)(=O)N2CCCC2)cc1`, the inhibition is 7.79%.

In the case of `Cc1ccccc1CS(=O)(=O)CC1(O)CCN(C(=O)c2cccc(C(F)(F)F)c2)CC1`, the inhibition is -1.41%.

With `COc1ccc2nc(Nc3nc(-c4cc5ccccc5oc4=O)cs3)sc2c1`, the inhibition was 6.64%.

For `COC(=O)COc1cccc2c(=O)n(CC(=O)NCCc3ccc(OC)c(OC)c3)ccc12`, the inhibition is -0.48%.

As for `CCN1CCN(CCNC(=O)c2ccc(/C=C3/Sc4ccccc4N(Cc4cccc(C)c4)C3=O)cc2)CC1`, the inhibition was 13.1%.

In the case of `CCn1c(SCC(=O)Nc2ccc(C)cc2)nc2nc3c(cc2c1=O)CCCC3`, the inhibition is 1.35%.

For `C=CCNc1scc(-c2ccccc2)[n+]1CC=C`, the inhibition was 1.05%.

`COC(=O)c1ccc(CN2CCN(CCCc3ccccc3)C(CCO)C2)cc1` (configuration not stated): the inhibition is 4.68%.

For `CN(CC(=O)NC1CCCC1)S(=O)(=O)c1cnc[nH]1`, the inhibition was -0.47%.
